In PubChem BioAssay (NCI):
The panel holds about 83,000 compounds, 20% with a hit somewhere; the sample as a whole holds those more often.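 Compound tested at a single concentration for 48 hours in 96-well plates; a percent growth value below 10 was scored as active.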 A number with no mark means an inactive call. Active and inactive are the calls of the source.

Key:
Experiment in all cases: NCI-60 one-dose screen, 48 h (100 = growth as untreated, 0 = no growth, -100 = all killed)
Conditions in all cases: 10 µM unless noted
SK-MEL-2 melanoma = test system: SK-MEL-2 melanoma
EKVX NSCLC = test system: EKVX NSCLC
SN12C renal = test system: SN12C renal
UO-31 renal = test system: UO-31 renal
TK-10 renal = test system: TK-10 renal
ACHN renal = test system: ACHN renal
A498 renal = test system: A498 renal
CCRF-CEM leukemia = test system: CCRF-CEM leukemia
MOLT-4 leukemia = test system: MOLT-4 leukemia
SR leukemia = test system: SR leukemia
RPMI-8226 leukemia = test system: RPMI-8226 leukemia
OVCAR-8 ovarian = test system: OVCAR-8 ovarian
OVCAR-5 ovarian = test system: OVCAR-5 ovarian
OVCAR-4 ovarian = test system: OVCAR-4 ovarian
SK-OV-3 ovarian = test system: SK-OV-3 ovarian
IGROV1 ovarian = test system: IGROV1 ovarian
OVCAR-3 ovarian = test system: OVCAR-3 ovarian
HS 578T breast = test system: HS 578T breast
NCI/ADR-RES ovarian = test system: NCI/ADR-RES ovarian
T-47D breast = test system: T-47D breast

| SMILES | growth (SK-MEL-2 melanoma) | growth (EKVX NSCLC) | growth (SN12C renal) | growth (UO-31 renal) | growth (TK-10 renal) | growth (ACHN renal) | growth (A498 renal) | growth (CCRF-CEM leukemia) | growth (MOLT-4 leukemia) | growth (SR leukemia) | growth (RPMI-8226 leukemia) | growth (OVCAR-8 ovarian) | growth (OVCAR-5 ovarian) | growth (OVCAR-4 ovarian) | growth (SK-OV-3 ovarian) | growth (IGROV1 ovarian) | growth (OVCAR-3 ovarian) | growth (HS 578T breast) | growth (NCI/ADR-RES ovarian) [%] | growth (T-47D breast) |
| --- | --- | --- | --- | --- | --- | --- | --- | --- | --- | --- | --- | --- | --- | --- | --- | --- | --- | --- | --- | --- |
| O=c1cc(/C=N\Nc2nc(-c3ccc(Cl)cc3Cl)cs2)c2cc(Cl)ccc2o1 | 92.9% | 79.3% | 95% | 70.4% | 120% | 97.7% | 101% | 97.3% | 98.1% | 80.7% | 90.8% | 99.7% | 96.9% | 85.3% | 81.8% | 79.8% | 101% | 101% | 98.1 | 69.7% |
| C=C(C)[C@@H]1CC[C@]2(C(=O)OCCOCCOCC[P+](c3ccccc3)(c3ccccc3)c3ccccc3)CC[C@]3(C)[C@H](CC[C@@H]4[C@@]5(C)CC[C@H](OC(=O)C(Cl)Cl)C(C)(C)[C@@H]5CC[C@]43C)[C@@H]12 | -45.4% (active) | -15.2% (active) | -46.9% (active) | -45.1% (active) | 15.7% | -79.2% (active) | -28.3% (active) | 4.25% (active) | -8.02% (active) | -32% (active) | -39.3% (active) | 5.47% (active) | 39.3% | -0.899% (active) | -8.97% (active) | 6.43% (active) | -43.9% (active) | 21.3% | 50.2 | -21.2% (active) |
| O=S(=O)(Nc1nccs1)c1ccc(Nc2nc(-c3ccncc3)cs2)cc1 | 105% | 107% | 97.4% | 101% | 120% | 99.5% | 113% | 104% | 117% | 111% | 99.3% | 121% | 117% | 115% | 108% | 84.1% | 118% | 96.8% | 122 | 105% |
| CC(=O)OCC1SC(OC(C)=O)C(NC(=O)/C=C/CCl)C(OC(C)=O)C1OC(C)=O (stereo not given) | 79.9% | 102% | 89.4% | 102% | 93.8% | 92.1% | 96.3% | 83.7% | 88.1% | 86.2% | 95.2% | 98.2% | 148% | 101% | 86.4% | 105% | 102% | 93.5% | 103 | 90.6% |
| C=C1C(=O)O[C@H]2[C@H]1CC/C(COC(=O)CCC(=O)OC/C1=C/CC[C@@]3(C)O[C@H]3[C@H]3OC(=O)C(=C)[C@@H]3CC1)=C\CC[C@@]1(C)O[C@@H]21 | 60.8% | 44.5% | 5.32% (active) | 0.355% (active) | 25% | -21.8% (active) | 114% | -8.57% (active) | 1.24% (active) | 0.484% (active) | -0.781% (active) | 32.8% | 94.6% | 47.3% | 84.9% | 11.5% | -11% (active) | 79.6% | 89.8 | 19.7% |
| CCOC(=O)c1c(C)nc2c(c1N)/C(=C/c1ccc[nH]1)C(=O)N2Cc1ccc(C(F)(F)F)cc1 | 75.5% | 53.7% | 49.4% | 35.4% | 49.3% | 26.1% | 57.5% | 75% | 78.4% | 62.5% | 104% | 28.5% | 74.5% | 12.6% | 21.9% | 54.7% | 47.7% | 38% | 49.7 | 24.8% |
| Cn1c2ccccc2c2c(OC(=O)c3ccccc3)c3c(nc21)-c1ccccc1C3 | 81.1% | 86% | 98.1% | 79.9% | 124% | 97.1% | 119% | 98.8% | 96.3% | 91.7% | 96.2% | 92.7% | 112% | 95.7% | 92% | 82.5% | 99.1% | 107% | 99 | 63.7% |
| S=c1ssnc1-c1cc2ccccc2o1 | 91.2% | 76.6% | 98.8% | 52.5% | 98.4% | 80.3% | 103% | 7.9% (active) | 51.1% | 41.6% | 21.4% | 86% | 105% | 83.2% | 85.7% | -54% (active) | 80.4% | 61.9% | 78 | 64.5% |
| C#C[C@@]1(O)[C@@H](CO)O[C@@H](n2cc(Cl)c3c(N)ccnc32)[C@@H]1O | 76.9% | 89.7% | 78.8% | 72.2% | 122% | 64.8% | 87.7% | 58.4% | 45.6% | 68.9% | 39.9% | 26.9% | 111% | 79.9% | 95.4% | 88.3% | 47.6% | 102% | 28.5 | 93.8% |
| O=C(C[n+]1cccc2cc(Cl)ccc21)c1ccc2c(c1)CCCC2 | 28.3% | 44.7% | 10.1% | 91.4% | 62% | 86.2% | 74% | 16% | 1.84% (active) | 19% | 7.65% (active) | 25.6% | 28.3% | 16.2% | 16.9% | 33.7% | 0.868% (active) | 37.5% | 101 | 2.41% (active) |
| COc1cc(-c2cn(-c3ccc(Cl)c(Cl)c3)c(=O)[nH]2)cc(OC)c1OC | 97% | 95.3% | 87.5% | 93.6% | 94.7% | 96.5% | 110% | 99.6% | 85.1% | 31% | 99.3% | 95.1% | 87.6% | 98.9% | 88.3% | 136% | 99.5% | 95.3% | 95.5 | 90.1% |
| O=C1NN(c2ccccc2)C(c2ccc(Cl)cc2)N2CCC[C@H]12 (stereo not given in full) | 107% | 94.8% | 105% | 85.3% | 111% | 106% | 84.5% | 107% | 99.5% | 111% | 102% | 98.1% | 103% | 95.7% | 107% | 98.6% | 93.4% | 91.6% | 93.1 | 100% |
| O=C(Nc1nc(-c2ccccc2)cs1)c1cc(-c2ccc(Br)cc2)nc2ccccc12 | 67% | 41.2% | 54.9% | 17.2% | 63.2% | 55.4% | -55.9% (active) | 20.9% | 24% | 19.5% | 39.9% | 57.1% | 81.7% | 57.6% | 51.6% | 59.4% | 63.4% | 62.1% | 58.5 | 21.7% |
| NS(=O)(=O)c1ccc(C2C3=C(CCCC3=O)OC3=C2C(=O)c2ccccc2C3=O)cc1 (stereo not given) | -74% (active) | -55.4% (active) | -52.7% (active) | -21.6% (active) | -92.6% (active) | -78.9% (active) | -68.9% (active) | -10.5% (active) | -54.6% (active) | -19.9% (active) | -35.8% (active) | -14.5% (active) | -53.1% (active) | -96.6% (active) | -23.9% (active) | -52.3% (active) | -66.1% (active) | -5.38% (active) | 56.9 | -50.7% (active) |
